Screens deposited in PubChem by Center for Chemical Genomics, University of Michigan.
An excerpt weighted towards active compounds, which were near 0.9% of everything screened.
HIV TAR-Tat: TAR RNA-Tat peptide displacers, HIV-1, primary screen, biochemical, FRET, FAM/TAMRA-labeled Tat | HIV-1 TAR RNA, Tat peptide displacement FRET; stronger effect = higher value | z-score (test concentration not listed) | hit rate 0.6% among 100,000 | AID 1259389, 2018; active = z-score of 3 or more in at least 2 runs
CDC25B CDK2 inh: primary biochemical HTRF screen for blockers of M-phase inducer phosphatase 2 binding to CDK2/cyclin A; z-score (no concentration beside the values); HTRF CDC25B-CDK2/CyclinA binding, anti-His/anti-Flag; stronger effect = higher value; hit rate 0.72% among 94,000; in the data active = z-score above about 3.2
Each line names hits and unclear results; the compound was inactive in the other large screens.

CC1(C)CS(=O)(=O)N(c2ccc(C(=O)NC3CCCC3)cc2)C1=O	none
COc1cccc(CC2C(=O)Nc3ccccc32)c1 (stereo not given)	none
CC(C)NC(=O)C1=Cc2cc(Cl)ccc2OC=C1	none
N#CC1=C2SCN(C3CCCCC3)CN2C(=O)CC1c1cccc2ccccc12 (stereo not given)	CDC25B CDK2 inh 4.2
CC(=O)NC1=NN(C(C)=O)C(c2ccc(Sc3ccc(C)cc3)o2)S1 (stereo not given)	none
COC(=O)C(N)Cc1ccc(O)c(O)c1 (stereo not given)	none
O=C(c1ccc(CN2C(=O)CSc3ncccc32)cc1)N1CCC(N2CCCCC2)CC1	none (no result: CDC25B CDK2 inh)
N#CC1=C2SCN(c3ccc(Br)cc3)CN2C(=O)CC1c1cccs1 (stereo not given)	none
Cc1ccc(S(=O)(=O)Nc2ncn(Cc3ccc(Cl)cc3)n2)c(C)c1	none
CCOC(=O)C1CCN(c2nnc(-n3c(C)ccc3C)s2)CC1	none
COc1ccc(C2CC(=O)N3CN(Cc4ccccc4)CSC3=C2C#N)c(OC)c1 (stereo not given)	CDC25B CDK2 inh 4.5
CCCCN(Cc1ccco1)S(=O)(=O)c1ccc2c(c1)NC(=O)C(C)CS2 (stereo not given)	none (no result: CDC25B CDK2 inh)
O=C(Nc1ccc2nc3c4ccccc4c4ccccc4c3nc2c1)N(CCO)c1ccccc1	none (no result: HIV TAR-Tat)
CCCCCOC(=O)C1=C(C)Nc2nnnn2C1c1ccc(OC)c(Br)c1 (stereo not given)	none (no result: CDC25B CDK2 inh)
COc1ccc(C(=O)CSc2nnc(-c3ccco3)c(-c3ccco3)n2)cc1	HIV TAR-Tat 20
Cc1onc(-c2ccccc2)c1NC(=O)Nc1ccccc1N1CCOCC1	none (no result: HIV TAR-Tat)
O=C(O)c1ccccc1Nc1cccc2c1C(=O)c1cccc(Nc3ccccc3C(=O)O)c1C2=O	HIV TAR-Tat 19 (no result: CDC25B CDK2 inh)
CCOC(=O)c1cc2c(=O)oc3ccccc3c2n1CC	none
Cc1oc2ccc(NS(=O)(=O)c3ccccc3)cc2c1C(=O)O	HIV TAR-Tat 18
Cc1nc2ccc(-c3nc4ccc(N)cc4[nH]3)cc2[nH]1	CDC25B CDK2 inh 5 (no result: HIV TAR-Tat)
COc1ccc(N2CSC3=C(C#N)C(c4cccc(OC)c4OC)CC(=O)N3C2)cc1 (stereo not given)	CDC25B CDK2 inh 4
Fc1ccccc1-c1nc2ncccn2c1NCc1ccc(Cl)cc1	none (no result: CDC25B CDK2 inh)
O=c1c(NC2CCCc3ccccc32)c(-c2ccccc2)c1=O (stereo not given)	none (no result: CDC25B CDK2 inh)
Cc1nnc(NC(=O)c2cc(-c3ccc(Cl)cc3)nc3ccccc23)s1	none (no result: HIV TAR-Tat)
Cn1c(C(=O)Nc2ccc(S(N)(=O)=O)cc2)cc2c(=O)n3ccccc3nc21	HIV TAR-Tat 27 (no result: CDC25B CDK2 inh)
Fc1ccccc1-c1nc(-c2ccccn2)no1	none (no result: HIV TAR-Tat)
O=C(CCN1C(=O)/C(=C/c2ccc3c(c2)OCO3)SC1=S)Nc1nc(-c2ccccc2)cs1	none (no result: HIV TAR-Tat)
O=C1C[C@@H](c2ccc(O)c(O)c2)Oc2c1ccc(O[C@@H]1O[C@H](CO)[C@@H](O)[C@H](O)[C@H]1O)c2O	HIV TAR-Tat 17 (no result: CDC25B CDK2 inh)
Cc1oc(C(C)(C)C)cc1C(=O)/C(C#N)=C/Nc1ccccc1	none (no result: HIV TAR-Tat)
Cc1csc2nc(CN(C)c3ccccc3)cc(=O)n12	HIV TAR-Tat 4.5 (no result: CDC25B CDK2 inh)
O=c1cc(-c2ccccc2)oc2cc(O)c(O)c(O)c12	HIV TAR-Tat 29 (no result: CDC25B CDK2 inh)
COc1ccc(Br)cc1C1CC(=O)N2CN(c3ccccc3)CSC2=C1C#N (stereo not given)	CDC25B CDK2 inh 7.6
COc1ccccc1-c1ncnc2c(C#N)c3ccccn3c12	none
CC(NC(=O)Nc1ccccc1Br)c1c(-n2cccc2)sc2c1CCCC2 (stereo not given)	none
Cc1ccc(S(=O)(=O)[C@H]2CS(=O)(=O)C[C@@H]2N2CCN(C/C=C/c3ccccc3)CC2)cc1	none
CCn1c(SCC(=O)N2CCN(c3ccccc3)CC2)nc2c(c1=O)SCC2	none
Cc1cc(SCC(=O)c2ccc(O)cc2O)ncn1	none
CC(C)(C)c1ccc(N/C=C(\C#N)C(=O)c2ccsc2)cc1	CDC25B CDK2 inh 13 (no result: HIV TAR-Tat)
N#CC1=C2SCN(C3CCCC3)CN2C(=O)CC1c1cccs1 (stereo not given)	CDC25B CDK2 inh 5.9
Cc1c2c(=O)n(-c3nc4ccccc4s3)[nH]c2cc(=O)n1Cc1ccc(C(=O)O)cc1	HIV TAR-Tat 24
O=C(Cc1ccc(NC(=O)N2CCSc3ncccc32)cc1)Nc1ccc(Br)cc1	CDC25B CDK2 inh 16
Cc1cccn2c(=O)c3cc(C(=O)Nc4ccc(S(N)(=O)=O)cc4)n(C)c3nc12	HIV TAR-Tat 43 (no result: CDC25B CDK2 inh)
Cc1oc2ccc(NS(=O)(=O)c3ccc(Cl)cc3)cc2c1C(=O)O	HIV TAR-Tat 23
COc1ccc([C@@H]2CC(=O)c3c(O)cc(O[C@@H]4O[C@H](CO)[C@@H](O)[C@H](O)[C@H]4OC4O[C@@H](C)[C@H](O)[C@@H](O)[C@H]4O)cc3O2)cc1O (stereo not given in full)	HIV TAR-Tat 4.4 (no result: CDC25B CDK2 inh)
COc1ccccc1-c1nc(=S)c2c([nH]1)Oc1c(C)ncc(CO)c1C2	none
CCN1CCN(C2=NS(=O)(=O)C(c3cccc(Cl)c3)=C2C)CC1	none
CNC(=S)Nc1ccc(F)cc1	none (no result: HIV TAR-Tat)
CCOC(=O)c1onc(-c2ccc(F)cc2)c1N	none
COc1cn(CC(=O)Nc2ccc(Br)cc2)c(CSc2nccc(C)n2)cc1=O	none (no result: CDC25B CDK2 inh)
CC1CCCC(NC(=O)C2(C)Cn3c(cc4occc43)C(=O)N2CC2CCCO2)C1C (stereo not given)	HIV TAR-Tat 6.8 (no result: CDC25B CDK2 inh)
O=[N+]([O-])c1cn[nH]c1/C=N/O	none (no result: HIV TAR-Tat)
CCOCCOC(=O)C1=C(C)NC2=C(C(=O)C(C(=O)OC)C(C)C2)C1c1ccccc1F (stereo not given)	none
N#Cc1c(NC(=O)C2CC(=O)OC23CCCCC3)sc2c1CCCCC2 (stereo not given)	none
N#CC1=C2SCN(C3CCCC3)CN2C(=O)CC1c1ccc(F)cc1 (stereo not given)	CDC25B CDK2 inh 4
COc1ccc(C2CC(SCC(=O)c3ccc(Cl)cc3)=Nc3ncnn32)cc1 (stereo not given)	none
O=c1c2cc3c(cc2nc2sc(Nc4cccc(Cl)c4)nn12)OCO3	none
Cc1ccc(-c2nnc3c4ccccc4c(C)nn23)cc1S(=O)(=O)N1CCC(C)CC1	none
O=c1cc(-c2ccccc2)nc2nc(-c3ccco3)[nH]n12	HIV TAR-Tat 6.53
O=C(NC1CCSC1=O)c1ccc(-c2ccccc2)cc1 (stereo not given)	none
COCCCNS(=O)(=O)c1ccc2c(c1)NC(=O)C(C)CS2 (stereo not given)	none (no result: CDC25B CDK2 inh)
Cc1nc(-c2ccccc2)sc1C(=O)Nc1sc2c(c1C#N)CCC2	HIV TAR-Tat 16.7
N#CC1=C2SCN(Cc3ccccc3)CN2C(=O)CC1c1cccc(Br)c1 (stereo not given)	none
CCc1nnc(NC(=O)C(=O)Nc2ccc3nc4n(c(=O)c3c2)CCCCC4)s1	none
COc1ccc2c(c1)OCC(Cc1ccc(OC)c(OC(C)=O)c1)C2=O (stereo not given)	none (no result: CDC25B CDK2 inh)
O=S(=O)(c1ccc(F)cc1)N1CCN(Cc2ccc3c(c2)OCO3)CC1	CDC25B CDK2 inh 16
COc1cc(C2CC(=O)N3CN(Cc4ccccc4)CSC3=C2C#N)cc(Br)c1O (stereo not given)	CDC25B CDK2 inh 3.5
Cc1nc2cc(S(=O)(=O)N3CCC(C(=O)N4CC(C)CC(C)C4)CC3)ccc2n1C1CCCC1 (stereo not given)	none
O=C(O)c1ccc2nc(-c3ccccc3)c(-c3ccccc3)nc2c1	none
COc1cccc2c1Oc1nc(-c3cc(Br)ccc3O)[nH]c(=O)c1C2	HIV TAR-Tat 18
CS(=O)(=O)c1ccc(-c2ccc(NS(=O)(=O)c3cccc(F)c3)cc2)nn1	none (no result: CDC25B CDK2 inh)
CCCCOc1ccc(S(=O)(=O)NCc2cn3ccsc3n2)cc1	none (no result: HIV TAR-Tat)
